# Over roughly 8,300 sequences, “log2 fold change of degron read counts, EGFP-low vs EGFP+ sorted cells (limma voom), compound-induced degradation” has its median near -1.1; the highest 2% begin near 3.2. Many of the other results were omitted from the sample, so the highest values are more common in it than they were.
# T1: CRBN, Q96SW2
# T1 chain: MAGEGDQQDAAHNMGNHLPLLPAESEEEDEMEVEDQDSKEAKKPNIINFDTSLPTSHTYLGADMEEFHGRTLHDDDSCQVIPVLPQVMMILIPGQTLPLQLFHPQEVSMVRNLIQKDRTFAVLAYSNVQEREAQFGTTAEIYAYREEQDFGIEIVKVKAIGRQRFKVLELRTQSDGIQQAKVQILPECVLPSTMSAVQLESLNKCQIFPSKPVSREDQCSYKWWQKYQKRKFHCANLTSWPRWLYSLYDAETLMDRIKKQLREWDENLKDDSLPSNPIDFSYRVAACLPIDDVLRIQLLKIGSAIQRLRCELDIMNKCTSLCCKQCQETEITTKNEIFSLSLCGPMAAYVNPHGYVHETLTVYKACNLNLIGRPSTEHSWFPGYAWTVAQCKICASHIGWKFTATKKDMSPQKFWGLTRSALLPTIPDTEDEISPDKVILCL
# B1: 46F_47V_49E_50I_52G_53H_54L_55F_67L_, Q9UKT9 (peptide)
# chain: FVCEICGHLFTQKGNLLRHIKL
# B2: 46F_47E_49N_50I_52G_53A_54L_55F_67L_, Q9UKT9 (peptide)
# chain: FECNICGALFTQKGNLLRHIKL
# B3: 46F_47Q_49D_50V_52G_53A_54F_55F_67L_, Q9UKT9 (peptide)
# chain: FQCDVCGAFFTQKGNLLRHIKL
# B4: 46F_47Y_49D_50Q_52G_53A_54Q_55F_67L_, Q9UKT9 (peptide)
# chain: FYCDQCGAQFTQKGNLLRHIKL
# B5: 46L_47C_49P_50I_52G_53F_54Y_55C_67L_, Q9UKT9 (peptide)
# chain: LCCPICGFYCTQKGNLLRHIKL
# B6: 46L_47A_49P_50I_52G_53F_54Y_55C_67L_, Q9UKT9 (peptide)
# chain: LACPICGFYCTQKGNLLRHIKL
# B7: 46L_47Q_49P_50I_52G_53F_54Y_55C_67L_, Q9UKT9 (peptide)
# chain: LQCPICGFYCTQKGNLLRHIKL
# B8: 46L_47H_49P_50I_52G_53F_54Y_55C_67L_, Q9UKT9 (peptide)
# chain: LHCPICGFYCTQKGNLLRHIKL
# B9: 46L_47W_49P_50I_52G_53F_54Y_55C_67L_, Q9UKT9 (peptide)
# chain: LWCPICGFYCTQKGNLLRHIKL
# B10: 46L_47I_49P_50I_52G_53F_54Y_55C_67L_, Q9UKT9 (peptide)
# chain: LICPICGFYCTQKGNLLRHIKL
# B11: 46L_47V_49P_50I_52G_53F_54Y_55C_67L_, Q9UKT9 (peptide)
# chain: LVCPICGFYCTQKGNLLRHIKL
# B12: 46L_47D_49P_50I_52G_53F_54Y_55C_67L_, Q9UKT9 (peptide)
# chain: LDCPICGFYCTQKGNLLRHIKL
# B13: 46L_47G_49P_50I_52G_53F_54Y_55C_67L_, Q9UKT9 (peptide)
# chain: LGCPICGFYCTQKGNLLRHIKL
# B14: 46L_47M_49P_50I_52G_53F_54Y_55C_67L_, Q9UKT9 (peptide)
# chain: LMCPICGFYCTQKGNLLRHIKL
# B15: 46L_47F_49P_50I_52G_53F_54Y_55C_67L_, Q9UKT9 (peptide)
# chain: LFCPICGFYCTQKGNLLRHIKL
# B16: 46L_47S_49P_50I_52G_53F_54Y_55C_67L_, Q9UKT9 (peptide)
# chain: LSCPICGFYCTQKGNLLRHIKL
# B17: 46L_47Y_49E_50I_52G_53F_54G_55C_67L_, Q9UKT9 (peptide)
# chain: LYCEICGFGCTQKGNLLRHIKL
# B18: 46F_47V_49N_50Q_52G_53R_54W_55F_67L_, Q9UKT9 (peptide)
# chain: FVCNQCGRWFTQKGNLLRHIKL
# B19: 46F_47D_49N_50V_52G_53A_54K_55F_67L_, Q9UKT9 (peptide)
# chain: FDCNVCGAKFTQKGNLLRHIKL
# B20: 46L_47T_49P_50I_52G_53F_54Y_55C_67L_, Q9UKT9 (peptide)
# chain: LTCPICGFYCTQKGNLLRHIKL
# B21: 46L_47K_49P_50I_52G_53F_54Y_55C_67L_, Q9UKT9 (peptide)
# chain: LKCPICGFYCTQKGNLLRHIKL
# B22: 46L_47N_49P_50I_52G_53F_54Y_55C_67L_, Q9UKT9 (peptide)
# chain: LNCPICGFYCTQKGNLLRHIKL
# B23: 46L_47L_49P_50I_52G_53F_54Y_55C_67L_, Q9UKT9 (peptide)
# chain: LLCPICGFYCTQKGNLLRHIKL
# B24: 46L_47E_49P_50I_52G_53F_54Y_55C_67L_, Q9UKT9 (peptide)
# chain: LECPICGFYCTQKGNLLRHIKL
# B25: 46L_47Y_49P_50I_52G_53F_54Y_55C_67L_, Q9UKT9 (peptide)
# chain: LYCPICGFYCTQKGNLLRHIKL
# B26: 46F_47C_49E_50I_52G_53H_54I_55F_67L_, Q9UKT9 (peptide)
# chain: FCCEICGHIFTQKGNLLRHIKL
# B27: 46F_47L_49N_50Q_52G_53R_54T_55F_67L_, Q9UKT9 (peptide)
# chain: FLCNQCGRTFTQKGNLLRHIKL
# B28: 46F_47N_49P_50Q_52G_53A_54N_55F_67L_, Q9UKT9 (peptide)
# chain: FNCPQCGANFTQKGNLLRHIKL
# Biological target: T1, CRBN, Q96SW2
# Experiment: log2 fold change of degron read counts, EGFP-low vs EGFP+ sorted cells (limma voom), compound-induced degradation; higher = more compound-induced degradation of the degron-EGFP fusion; degrons are variants of IKZF1/3 zinc finger 2; compound dose not given here
# Settings: Jurkat, 18 h
# Protocol: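 Pooled library of 8380 IKZF3 ZF2 degron mutants (positions 146-167 varied within the IKZF3 130-189 degron; only the varied core is printed, flanks not printed) fused to EGFP with IRES-mCherry, lentivirally expressed in Jurkat cells. mCherry+ cells were treated with one IMiD compound for 18 h (dose not stated) and FACS-sorted into EGFP-low and EGFP+ populations. Degron sequences were counted by NGS, and log2FC (EGFP-low vs EGFP+) was estimated by limma voom over 3 biological replicates.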
# [1] = compound: compound 19 (5-tert-butyl-thalidomide)
# [2] = compound: compound 22 (5-morpholino-thalidomide)
# [3] = compound: compound 33 (diphenyl IMiD analogue)
# 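Further: pooled lentiviral library of zinc finger degron-EGFP fusions in mCherry-positive Jurkat cells, FACS-sorted after compound exposure, with degron abundance counted by next-generation sequencing.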
sequence,measurement,setting,value
B1,log2 fold change of degron read counts,[1],-3.22
same,log2 fold change of degron read counts,[2],-3.09
same,log2 fold change of degron read counts,[3],-2.38
same,log2 fold change of degron read counts,compound: thalidomide,-2.39
B2,log2 fold change of degron read counts,[1],-3.14
same,log2 fold change of degron read counts,[2],-2.25
same,log2 fold change of degron read counts,[3],-0.0305
same,log2 fold change of degron read counts,compound: thalidomide,0.62
B3,log2 fold change of degron read counts,[1],-2.75
same,log2 fold change of degron read counts,[2],-1.91
same,log2 fold change of degron read counts,[3],-0.307
same,log2 fold change of degron read counts,compound: thalidomide,0.0287
B4,log2 fold change of degron read counts,[1],0.267
same,log2 fold change of degron read counts,[2],1.09
same,log2 fold change of degron read counts,[3],-0.551
same,log2 fold change of degron read counts,compound: thalidomide,-2.11
B5,log2 fold change of degron read counts,[1],1.68
same,log2 fold change of degron read counts,[2],2.29
same,log2 fold change of degron read counts,[3],3.16
same,log2 fold change of degron read counts,compound: thalidomide,3.24
B6,log2 fold change of degron read counts,[1],3.56
same,log2 fold change of degron read counts,[2],2.79
same,log2 fold change of degron read counts,[3],2.52
same,log2 fold change of degron read counts,compound: thalidomide,2.89
B7,log2 fold change of degron read counts,[1],1
same,log2 fold change of degron read counts,[2],1.74
same,log2 fold change of degron read counts,[3],2.07
same,log2 fold change of degron read counts,compound: thalidomide,3.47
B8,log2 fold change of degron read counts,[1],2.56
same,log2 fold change of degron read counts,[2],2.82
same,log2 fold change of degron read counts,[3],2.85
same,log2 fold change of degron read counts,compound: thalidomide,2.7
B9,log2 fold change of degron read counts,[1],2.78
same,log2 fold change of degron read counts,[2],3.23
same,log2 fold change of degron read counts,[3],2.86
same,log2 fold change of degron read counts,compound: thalidomide,2
B10,log2 fold change of degron read counts,[1],0.5
same,log2 fold change of degron read counts,[2],1.72
same,log2 fold change of degron read counts,[3],1.99
same,log2 fold change of degron read counts,compound: thalidomide,2.39
B11,log2 fold change of degron read counts,[1],1.01
same,log2 fold change of degron read counts,[2],2.39
same,log2 fold change of degron read counts,[3],2.2
same,log2 fold change of degron read counts,compound: thalidomide,2.84
B12,log2 fold change of degron read counts,[1],-0.0305
same,log2 fold change of degron read counts,[2],-0.355
same,log2 fold change of degron read counts,[3],1.46
same,log2 fold change of degron read counts,compound: thalidomide,2.28
B13,log2 fold change of degron read counts,[1],3.53
same,log2 fold change of degron read counts,[2],2.7
same,log2 fold change of degron read counts,[3],2.46
same,log2 fold change of degron read counts,compound: thalidomide,2.1
B14,log2 fold change of degron read counts,[1],0.482
same,log2 fold change of degron read counts,[2],1.27
same,log2 fold change of degron read counts,[3],2.88
same,log2 fold change of degron read counts,compound: thalidomide,2.19
B15,log2 fold change of degron read counts,[1],2.88
same,log2 fold change of degron read counts,[2],2.73
same,log2 fold change of degron read counts,[3],2.34
same,log2 fold change of degron read counts,compound: thalidomide,1.76
B16,log2 fold change of degron read counts,[1],2.68
same,log2 fold change of degron read counts,[2],2.68
same,log2 fold change of degron read counts,[3],2.92
same,log2 fold change of degron read counts,compound: thalidomide,2.93
B17,log2 fold change of degron read counts,[1],2.73
same,log2 fold change of degron read counts,[2],2.15
same,log2 fold change of degron read counts,[3],1.33
same,log2 fold change of degron read counts,compound: thalidomide,0.286
B18,log2 fold change of degron read counts,[1],-2.52
same,log2 fold change of degron read counts,[2],-2.06
same,log2 fold change of degron read counts,[3],-2.42
same,log2 fold change of degron read counts,compound: thalidomide,-1.9
B19,log2 fold change of degron read counts,[1],-1.36
same,log2 fold change of degron read counts,[2],-2.41
same,log2 fold change of degron read counts,[3],-2.78
same,log2 fold change of degron read counts,compound: thalidomide,-0.891
B20,log2 fold change of degron read counts,[1],1.69
same,log2 fold change of degron read counts,[2],2.58
same,log2 fold change of degron read counts,[3],2.93
same,log2 fold change of degron read counts,compound: thalidomide,3.24
B21,log2 fold change of degron read counts,[1],-0.431
same,log2 fold change of degron read counts,[2],-0.605
same,log2 fold change of degron read counts,[3],-1.14
same,log2 fold change of degron read counts,compound: thalidomide,0.828
B22,log2 fold change of degron read counts,[1],1.76
same,log2 fold change of degron read counts,[2],1.72
same,log2 fold change of degron read counts,[3],1.52
same,log2 fold change of degron read counts,compound: thalidomide,2.04
B23,log2 fold change of degron read counts,[1],0.305
same,log2 fold change of degron read counts,[2],0.574
same,log2 fold change of degron read counts,[3],1.63
same,log2 fold change of degron read counts,compound: thalidomide,1.96
B24,log2 fold change of degron read counts,[1],0.407
same,log2 fold change of degron read counts,[2],0.1
same,log2 fold change of degron read counts,[3],2.47
same,log2 fold change of degron read counts,compound: thalidomide,3.34
B25,log2 fold change of degron read counts,[1],3.22
same,log2 fold change of degron read counts,[2],3.11
same,log2 fold change of degron read counts,[3],2.72
same,log2 fold change of degron read counts,compound: thalidomide,1.82
B26,log2 fold change of degron read counts,[1],-2.19
same,log2 fold change of degron read counts,[2],-2.44
same,log2 fold change of degron read counts,[3],-1.42
same,log2 fold change of degron read counts,compound: thalidomide,-1.61
B27,log2 fold change of degron read counts,[1],-2.4
same,log2 fold change of degron read counts,[2],-2.94
same,log2 fold change of degron read counts,[3],-3.37
same,log2 fold change of degron read counts,compound: thalidomide,-2.18
B28,log2 fold change of degron read counts,[1],-1.43
same,log2 fold change of degron read counts,[2],-2.18
same,log2 fold change of degron read counts,[3],-1.52
same,log2 fold change of degron read counts,compound: thalidomide,-2.31

# — the supplement of paper PMC12645437, “Orthogonal IMiD-Degron Pairs Induce Selective Protein Degradation in Cells” (ACS Chemical Biology, 2025)
